# Rows were chosen to be rich in hits. Some 7.6% of all compounds tested hit in one or more screens of this group.
# Cav3 T inh = inhibitors of human Cav3.2 T-type calcium channel. B-score at 10 µM. Cav3.2-expressing cells, Fluo-4 calcium fluorescence FDSS; stronger effect = lower value. 100,000 tested, 4% active;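 active = single-dose well whose peak fluorescence ratio is a statistical outlier from its plate by either plate-standardised score or position-corrected B-score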
# M1 ag = M1 muscarinic receptor agonism. 64,000 tested, 3% active. B-score at 10 µM. CHO-M1 cells, Fluo-4 calcium fluorescence, agonist mode; stronger effect = higher value;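 active = fluorescence rise, raw or as B-score row- and column-corrected plate score, outside the 99.7% band of its plate's samples, either direction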
# PLAP act = activates human placental alkaline phosphatase | P05187 | activation fold at 20 µM | purified PLAP enzyme, luminescent substrate read-out; stronger effect = higher value | 96,000 tested, 1.2% active; in the data active = activation fold above about 2
# Target sequence (P05187 whole entry, looked up): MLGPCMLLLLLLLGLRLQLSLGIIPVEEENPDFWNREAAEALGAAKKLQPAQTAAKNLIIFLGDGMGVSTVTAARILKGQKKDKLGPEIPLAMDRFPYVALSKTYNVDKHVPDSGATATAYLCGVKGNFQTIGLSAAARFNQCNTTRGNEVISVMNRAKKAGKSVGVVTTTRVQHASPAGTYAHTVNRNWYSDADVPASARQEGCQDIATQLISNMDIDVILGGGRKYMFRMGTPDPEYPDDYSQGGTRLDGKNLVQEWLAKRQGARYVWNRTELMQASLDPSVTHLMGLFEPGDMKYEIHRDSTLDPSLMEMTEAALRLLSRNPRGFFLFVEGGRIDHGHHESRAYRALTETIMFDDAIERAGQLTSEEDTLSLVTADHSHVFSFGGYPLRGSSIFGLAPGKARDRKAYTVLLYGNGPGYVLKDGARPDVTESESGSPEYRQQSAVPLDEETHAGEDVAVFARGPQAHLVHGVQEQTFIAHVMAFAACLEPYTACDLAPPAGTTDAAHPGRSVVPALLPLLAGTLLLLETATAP
# M1 antagonist = blocks the rat M1 muscarinic receptor response to acetylcholine. P08482. 64,000 tested, 3.4% active. B-score at 10 µM. CHO-M1 cells, Fluo-4 calcium, ACh EC80 antagonist mode; stronger effect = lower value;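 active = calcium fluorescence response, raw or row-and-column corrected B-score, differing from the plate sample mean either way at a set confidence level, mostly lower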
# An asterisk follows results filed as active; / = not tested or not shown.
SMILES,Cav3 T inh,M1 ag,PLAP act,M1 antagonist
CC1CN(C(=O)Cc2ccc(-c3ccccc3)cc2)CC(C)O1 (centres undefined),0.92,0.17,1.6,0.31
CCN(CC)C(=O)CSc1nnc(-c2ccncc2)n1N,0.14,/,1,/
CCOc1ccc(CC(=O)NNC(=S)Nc2ccccc2)cc1Br,-7.4*,/,1.5,/
Cc1[nH]c2ccccc2c1SCC(=O)N1CCCc2ccccc21,-4.8*,/,1,/
CCCCc1ccc(/C=C2\C(=O)c3ccccc3C(O)=C2C(=O)OCC)cc1,-0.54,/,0.6,/
COc1ccc(OC)c(-n2c(-c3cc(-c4ccc(F)cc4)n[nH]3)n[nH]c2=S)c1,0.57,/,2*,/
CCNc1ccc2c(Cl)cc(=O)oc2c1,/,-0.06,1,-0.6
CCOC(=O)c1c(NC(=O)CSc2n[nH]c(N)n2)sc(CC)c1C,-3.4,-1.5,2.2*,-0.21
Nc1nonc1C(=O)NCCNCc1ccccc1OCc1ccccc1F,-6.1*,-1.6,1.5,-0.054
CCOc1ccc2nc(Nc3nc(CSc4nnnn4-c4ccccc4)cc(=O)[nH]3)nc(C)c2c1,-1.2,/,2.5*,/
CCOc1cc(S(=O)(=O)NCc2ccc3c(c2)OCO3)c(C)cc1C,-6.2*,0.074,0.9,0.22
CCOc1ccc(-c2nnc(-c3ccncc3)o2)cc1,0.31,0.15,0.9,-0.72
O=C1c2[nH]nc(-c3ccccc3O)c2C(c2cccc(O)c2)N1Cc1ccco1 (centres undefined),-5*,/,2.2*,/
O=C(CN(C(=O)Cn1nnc(-c2ccccc2F)n1)c1cccc2c1CCCC2)NCc1ccccc1,-6.1*,/,/,/
COc1ccc(-c2nn3c(C4CCCCC4)nnc3s2)cc1OC,-0.19,0.98,1.6,0.026
Cc1ccc(-c2nnn(CC(=O)N(c3ccccc3F)C(CC(C)C)C(=O)NCC3CCCO3)n2)cc1 (centres undefined),-4.4*,/,1.4,/
Cc1ccc(Cn2ncc3c(N4CCN(c5ccccc5C)CC4)ncnc32)cc1,-5.6*,0.71,1.4,-0.18
O=C(NCc1ccccc1)C1=C[C@@H](c2coc3ccccc3c2=O)C[C@@H](OCCCCO)O1,0.75,/,/,/
CCOc1ccc2nc(N/C(N)=N/C(=S)Nc3cccc(C)c3)nc(C)c2c1,-5.5*,/,1.4,/
CCOc1ccc(C2C(C#N)=C(N)SC(N)=C2C#N)cc1OCC,0.18,0.065,2.6*,1.2
CC(C)Oc1ccc(C(CC(=O)O)NC(=O)c2cccs2)cc1 (centres undefined),0.53,/,1.2,/
CCOC(=O)CSC1=Nc2ccccc2C2=NC(CC(=O)NCc3ccc4c(c3)OCO4)C(=O)N12 (centres undefined),0.33,0.44,1.2,0.82
CCOC(=O)C1=C(C)N=C2SC(C)C(=O)N2C1c1ccc(C(=O)OC)cc1 (centres undefined),-7.5*,-0.011,1.1,-0.091
Cc1cc(C(=O)N/N=C/c2cccc([N+](=O)[O-])c2)c(C)o1,-0.55,/,0.8,/
CN(C)c1nc(NCc2ccccc2)nc(N/N=C/c2ccc(Cl)cc2Cl)n1,-3.8,/,1.1,/
SMILES,Cav3 T inh,M1 ag,PLAP act,M1 antagonist
COc1ccc(C(=O)CSc2nnc(CNc3nc(-c4ccccc4)cs3)n2C)cc1,-5.7*,0.84,1.4,-0.037
O=C1CCCC2=C1C(c1ccco1)Nc1ccc(C(=O)c3ccccc3)cc1N2 (centres undefined),-3.6*,-0.82,1.2,1.1
Cc1ccc(S(=O)(=O)N2CCCC(NC(=O)N3CCN(c4ccccc4)CC3)C2)cc1 (centres undefined),-4.4*,0.43,1,1.2
O=C(Nc1ccn(Cc2ccccc2F)n1)c1ccc(COc2cc(Cl)ccc2Cl)o1,-4.9*,/,0.9,/
Brc1cccc(-c2nnc(SCc3nc4ccccc4[nH]3)o2)c1,/,-0.41,1,-1.3
Cc1onc(-c2c(F)cccc2Cl)c1C(=O)Nc1cccc2nsnc12,0.11,0.65,1,-0.49
COc1ccc(-n2c(SCC(=O)Nc3sc4c(c3C#N)CCCC4)nnc2-c2ccccc2OC)cc1,-6.3*,/,/,/
O=C(C1CCCO1)N1CCN(Cc2c(O)ccc3ccccc23)CC1 (centres undefined),-0.026,/,2.4*,/
COc1ccccc1C1CC(c2ccc(Cl)cc2)Nc2ncnn21 (centres undefined),-2.6,1.2,1.1,-0.33
CCOC(=O)Cc1cc(=O)[nH]c(Nc2nc3ccccc3o2)n1,-1.3,0.14,1.7,1
O=C(NCCNC(=O)c1cc(OCC(F)(F)F)ccc1OCC(F)(F)F)Nc1cccc(C(F)(F)F)c1,-8*,/,1,/
O=C(Nc1ccc(C(=O)Oc2ccccc2)c(O)c1)c1ccco1,-0.71,/,1.1,/
CC(C)Oc1cc(NC(=O)CS(=O)CC(=O)Nc2cccc(C(F)(F)F)c2)c(Cl)cc1Cl (centres undefined),-3.8*,/,1.1,/
Cn1c(CNc2nc(-c3ccccc3)cs2)nnc1SCC(=O)N1CCc2ccccc21,-4.6*,-0.24,1.2,-0.21
O=C(NCc1ccco1)c1ccccc1Nc1ccc(F)cc1,-6*,0.11,0.7,-0.91
Cc1ccc(-c2cc(C(=O)N/N=C/c3c(C)nn(C)c3C)c3ccccc3n2)c(C)c1,0.35,/,1.6,/
CC(c1cccs1)N(C(=O)Nc1ccccc1)C1CCCCC1 (centres undefined),-2.4,/,1,/
c1ccc(-c2nc(Sc3ncnc4c3cnn4-c3ccccc3)n[nH]2)cc1,/,-1.5,1,-0.1
O=C(COc1ccc(Cl)cc1Cl)Nc1nc2n(n1)C(c1ccccc1)CC(=O)N2 (centres undefined),-3.7*,0.027,1.6,0.53
CCCCC(C(=O)NC1CCCC1)N(Cc1ccco1)C(=O)Cn1nnc(-c2ccc(F)cc2)n1 (centres undefined),-2.9,/,2.2*,/
CCOC(=O)c1c(NC(=O)C(C)NCc2ccco2)sc2c1CCC(C)C2 (centres undefined),-0.97,/,1.8,/
O=C(NCc1cccs1)c1cc(S(=O)(=O)N2CCCCC2)ccc1Cl,-0.34,/,/,/
CNS(=O)(=O)c1cccc(C(=O)OCC(=O)C23CC4CC(CC(C4)C2)C3)c1,0.028,/,1.6,/
O=C(O)c1ccc(-n2nnnc2SCc2ccccc2F)cc1,-4.1*,-0.44,1.1,0.67
O=C(NC1CCCCC1)N1CCN(c2ccccc2)CC1,0.65,/,/,/
SMILES,Cav3 T inh,M1 ag,PLAP act,M1 antagonist
Cc1ccc(C(C)C)c(OCCNC(=O)c2cncc(Br)c2)c1,-4.9*,/,1,/
CCCCc1nc(NCCNC(=O)c2ccco2)c(C#N)c2c1CSC(C)(C)C2,-5.8*,-0.05,1.9,0.22
COc1ccc(-c2cc(C(=O)N3CCN(C(c4ccccc4)c4ccccc4)CC3)no2)cc1,-3.4,-1.8,1,0.055
COCCn1c(SCC(=O)Nc2ccc(S(=O)(=O)N(C)C)cc2)nc2ccccc21,0.37,/,0.8,/
CCCc1nc2ccccc2c(=O)n1NC(=O)c1c(O)c2cccc3c2n(c1=O)CCC3,-8*,-1.4,1.3,-0.42
Cc1ccc2c(c1)c(C)c(C)n2CC(O)Cn1nc(C)c(Br)c1C (centres undefined),-3.3,1.6,1.5,0.097
CC(NC(=O)c1ccccc1Br)c1ccc2c(c1)CCCC2 (centres undefined),-1.7,/,1,/
O=C(O)CC(NC(=O)COc1ccc(Cl)cc1Cl)C(=O)O (centres undefined),0.15,0.001,1,-0.046
Cc1cc(C)nc(SCc2nnc(SCC(=O)Nc3nc(-c4ccccc4)cs3)n2-c2ccccc2)n1,-8.4*,/,2*,/
CCn1cc(C(=O)Nc2cccc(NC(C)=O)c2)c2cc(OC)c(OC)cc2c1=O,/,-0.23,1.5,0.11

# Assay outcomes as filed in PubChem BioAssay.
